Our source for the growth values is PubChem BioAssay (NCI).

Each structure is given as a SMILES string. About 83,000 compounds went through this panel and 20% of them were active in at least one assay; those are over-represented in the sample as a whole.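 Testing used 96-well plates and a 48-hour single-concentration exposure. Example: -40 means 40% of the starting cells died.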 Calls of active or inactive are those of the source. Rule for the calls: active = growth percent below 10; inactive = the rest.

The test system of the first assay is CAKI-1 renal. As to the kind of experiment: NCI-60 one-dose screen, 48 h (100 = growth as untreated, 0 = no growth, -100 = all killed). The settings on record: 10 µM unless noted.
On to `Cc1ccc2c(NCCCN(C)C)c3c(C)nn(C)c3nc2c1`, for which the growth is 14.5% (inactive).
On the same count and under the same terms, as for `CCc1ccccc1NC(=O)c1sc2nc3c(cc2c1N)C(=O)CCC3`, the figure is 29.9% (inactive); as for `C#Cc1nc(Nc2cc(C)[nH]n2)c2ccccc2n1`, -70% (active).
Still for that read-out and setting: with `CC(=O)Oc1cc2cnc3c4cc(OC(C)=O)c(OC(C)=O)cc4ccc3c2cc1OC(C)=O` the figure was 6.51% (active).
As for `Cc1cc(Nc2nc(-c3cccnc3)nc3ccccc23)n[nH]1`, the growth was 2.35% (active).
On the same count and under the same terms, with `CNC(=S)N/N=C/CSC/C=N/NC(=S)NC` the figure was 98.7% (inactive).
On the same count and under the same terms, as for `COc1ccc(CN(c2ccc(C)cc2)C2OC(=O)c3ccccc32)cc1OC` (stereo not drawn), the figure is 99.1% (inactive).
Still for that read-out and setting: as for `COc1cccc(-n2cc(-c3nc(Nc4cc(C)[nH]n4)c4ccccc4n3)nn2)c1`, the figure is 2.59% (active).
`COc1cc(OC)c(/C=C/c2cc[n+](C)c3ccccc23)c(OC)c1`: the growth is 67.1% (inactive).
With `Cc1nn(-c2nc3ccccc3[nH]2)c2c1C(c1ccc3c(c1)OCO3)CC(=O)N2` (stereo not drawn), the growth was 65.7% (inactive).
On the same count and under the same terms, as for `CC1(C)OCC2OC3(C(=O)O)OC(C)(C)OC3C2O1` (stereo not drawn), the figure is 103% (inactive); as for `NCc1cn2cc(Cl)sc2n1`, 102% (inactive).
On the same count and under the same terms, with `COc1ccc(/C=N\NC(=O)c2ccncc2)cc1O` the figure was 90.4% (inactive); with `Nc1cc2nc3ccccc3sc-2cc1=O`, 56.3% (inactive).
Same read-out and setting: as for `N#CC1=C(N)Oc2c(ccc3ccccc23)C1c1cccs1` (stereo not drawn), the figure is 48.9% (inactive); as for `CCOC(=O)c1ccc2c(c1)nc(/C=C/c1ccc(Cl)cc1)n2-c1cc(C(C)(C)C)[nH]n1`, 92.3% (inactive).
As for `CCOC(=O)c1nc(Nc2cc(C)[nH]n2)c2ccccc2n1`, the growth was 37.7% (inactive).
With `O=C(Nc1ccc(F)cc1)Nc1ccc(CCO)cc1`, the growth is 103% (inactive).
Still for that read-out and setting: as for `O=[N+]([O-])c1cccc(C2CC(c3ccccc3)=Nc3ccccc3S2)c1` (stereo not drawn), the figure is 91.6% (inactive).
Same read-out and setting: as for `COc1cc(-c2c3sc(=O)[nH]c3nc3c2c(=O)[nH]n3C(C)C)cc2c1OCO2`, the figure is 88.8% (inactive).
`O=C(N/N=C/c1ccc(O)cc1O)c1cccnc1`: the growth is 13.4% (inactive).
The same measure, in the same setting: as for `CCCCCCCCOC(=O)CC[C@@H](C)[C@H]1CC[C@H]2[C@@H]3[C@H](OC(=O)CCN)C[C@@H]4C[C@H](OC(=O)CCN)CC[C@]4(C)[C@H]3C[C@H](OC(=O)CCN)[C@]12C`, the figure is 108% (inactive); as for `CCOC(=O)N1CCN(c2nc(Nc3cc(C)[nH]n3)c3ccccc3n2)CC1`, 20.8% (inactive).
`Cc1ccc(C2CC3c4ccccc4C2C2CCCCN32)cc1` (stereo not drawn): the growth was 95% (inactive).
On the same count and under the same terms, as for `CC#Cc1nc2ccccc2c(=O)[nH]1`, the figure is 54.5% (inactive); as for `COc1c(C2CC(=O)Nc3c2cnn3Cc2ccco2)cc2c(c1OC)OCO2` (stereo not drawn), 36.9% (inactive).
The same measure, in the same setting: as for `Oc1ccccc1/C=N/Nc1ccc2ccccc2n1`, the figure is 15.3% (inactive); as for `Cc1cc(Nc2nc(N3CCN(C)CC3)nc3ccccc23)n[nH]1`, 13.4% (inactive); as for `COc1cccc2c1C(=O)c1c(O)c3c(c(O)c1C2=O)C[C@@](O)(/C(C)=N/NC(=O)c1ccc(Cl)cc1)C[C@@H]3OC1CC(N)C(O)C(C)O1` (stereo partly drawn), -53.2% (active).
On the same count and under the same terms, with `C#Cc1nc2ccccc2c(=O)[nH]1` the figure was -86.4% (active); with `O=C1Nc2ccc(Br)cc2C12CC(c1ccccc1)=NN2` (stereo not drawn), 51.5% (inactive).
Regarding `CCCCCCCCCCCCN1CCCC(C)C1` (stereo not drawn), the growth is 68.7% (inactive).
On the same count and under the same terms, with `Cc1ccc(NC(=O)c2sc3nc4c(cc3c2N)C(=O)CCC4)cc1C` the figure was 35.7% (inactive); with `O=C(NC(Cc1ccccc1)C(=O)CCl)OCc1ccccc1` (stereo not drawn), 48.2% (inactive).
Same read-out and setting: as for `COc1c(Cl)cc(Cl)cc1Cl`, the figure is 126% (inactive); as for `COc1cc(C2CC(=O)Nc3c2cnn3Cc2ccco2)cc2c1OCCO2` (stereo not drawn), 96.9% (inactive).
As to `O=C1Nc2ccccc2/C1=C/C(=N/c1nnc(-c2ccc(Cl)cc2)s1)c1ccccc1`, the growth is 15% (inactive).
With `CC(=O)OCC(=O)C1CCC=CC1OC(C)=O` (stereo not drawn), the growth is 93.4% (inactive).
Same read-out and setting: as for `c1c2c(cc3c1OCO3)Cc1cc3c(cc1Cc1cc4c(cc1C2)OCO4)OCO3`, the figure is 89.9% (inactive).

Another assay deals with A498 renal. The assay is described as above. The settings on record: 10 µM unless noted.
Take `Cc1ccc2c(NCCCN(C)C)c3c(C)nn(C)c3nc2c1`: the growth is 28.3% (inactive).
On the same count and under the same terms, with `CCc1ccccc1NC(=O)c1sc2nc3c(cc2c1N)C(=O)CCC3` the figure was -9.7% (active).
For `C#Cc1nc(Nc2cc(C)[nH]n2)c2ccccc2n1`, the growth was -93.6% (active).
The same measure, in the same setting: with `CC(=O)Oc1cc2cnc3c4cc(OC(C)=O)c(OC(C)=O)cc4ccc3c2cc1OC(C)=O` the figure was -15.6% (active); with `Cc1cc(Nc2nc(-c3cccnc3)nc3ccccc23)n[nH]1`, -19.7% (active).
The same measure, in the same setting: as for `CNC(=S)N/N=C/CSC/C=N/NC(=S)NC`, the figure is 110% (inactive); as for `COc1ccc(CN(c2ccc(C)cc2)C2OC(=O)c3ccccc32)cc1OC` (stereo not drawn), 79.4% (inactive).
On the same count and under the same terms, as for `COc1cccc(-n2cc(-c3nc(Nc4cc(C)[nH]n4)c4ccccc4n3)nn2)c1`, the figure is 36.1% (inactive).
In the case of `COc1cc(OC)c(/C=C/c2cc[n+](C)c3ccccc23)c(OC)c1`, the growth was 9.92% (active).
As to `Cc1nn(-c2nc3ccccc3[nH]2)c2c1C(c1ccc3c(c1)OCO3)CC(=O)N2` (stereo not drawn), the growth is -8.66% (active).
The same measure, in the same setting: as for `CC1(C)OCC2OC3(C(=O)O)OC(C)(C)OC3C2O1` (stereo not drawn), the figure is 93.6% (inactive); as for `NCc1cn2cc(Cl)sc2n1`, 90.8% (inactive); as for `COc1ccc(/C=N\NC(=O)c2ccncc2)cc1O`, 108% (inactive).
For the compound `Nc1cc2nc3ccccc3sc-2cc1=O`, the growth was 106% (inactive).
Regarding `N#CC1=C(N)Oc2c(ccc3ccccc23)C1c1cccs1` (stereo not drawn), the growth was -5.58% (active).
For the compound `CCOC(=O)c1ccc2c(c1)nc(/C=C/c1ccc(Cl)cc1)n2-c1cc(C(C)(C)C)[nH]n1`, the growth was 58.7% (inactive).
The same measure, in the same setting: with `CCOC(=O)c1nc(Nc2cc(C)[nH]n2)c2ccccc2n1` the figure was 62.4% (inactive); with `O=C(Nc1ccc(F)cc1)Nc1ccc(CCO)cc1`, 85.9% (inactive); with `O=[N+]([O-])c1cccc(C2CC(c3ccccc3)=Nc3ccccc3S2)c1` (stereo not drawn), 96.3% (inactive).
In the case of `COc1cc(-c2c3sc(=O)[nH]c3nc3c2c(=O)[nH]n3C(C)C)cc2c1OCO2`, the growth is 67.1% (inactive).
On the same count and under the same terms, with `O=C(N/N=C/c1ccc(O)cc1O)c1cccnc1` the figure was 92% (inactive); with `CCCCCCCCOC(=O)CC[C@@H](C)[C@H]1CC[C@H]2[C@@H]3[C@H](OC(=O)CCN)C[C@@H]4C[C@H](OC(=O)CCN)CC[C@]4(C)[C@H]3C[C@H](OC(=O)CCN)[C@]12C`, 131% (inactive); with `CCOC(=O)N1CCN(c2nc(Nc3cc(C)[nH]n3)c3ccccc3n2)CC1`, -21.8% (active).
`Cc1ccc(C2CC3c4ccccc4C2C2CCCCN32)cc1` (stereo not drawn): the growth was 139% (inactive).
On the same count and under the same terms, as for `CC#Cc1nc2ccccc2c(=O)[nH]1`, the figure is -44.8% (active); as for `COc1c(C2CC(=O)Nc3c2cnn3Cc2ccco2)cc2c(c1OC)OCO2` (stereo not drawn), -2.53% (active).
On the same count and under the same terms, as for `Oc1ccccc1/C=N/Nc1ccc2ccccc2n1`, the figure is 107% (inactive).
Still for that read-out and setting: with `Cc1cc(Nc2nc(N3CCN(C)CC3)nc3ccccc23)n[nH]1` the figure was 16.9% (inactive); with `COc1cccc2c1C(=O)c1c(O)c3c(c(O)c1C2=O)C[C@@](O)(/C(C)=N/NC(=O)c1ccc(Cl)cc1)C[C@@H]3OC1CC(N)C(O)C(C)O1` (stereo partly drawn), -88.4% (active); with `C#Cc1nc2ccccc2c(=O)[nH]1`, -61.5% (active).
As for `O=C1Nc2ccc(Br)cc2C12CC(c1ccccc1)=NN2` (stereo not drawn), the growth was 46.4% (inactive).
On the same count and under the same terms, as for `CCCCCCCCCCCCN1CCCC(C)C1` (stereo not drawn), the figure is 104% (inactive); as for `Cc1ccc(NC(=O)c2sc3nc4c(cc3c2N)C(=O)CCC4)cc1C`, -2.89% (active).
Still for that read-out and setting: with `O=C(NC(Cc1ccccc1)C(=O)CCl)OCc1ccccc1` (stereo not drawn) the figure was 98.7% (inactive); with `COc1c(Cl)cc(Cl)cc1Cl`, 96.5% (inactive); with `COc1cc(C2CC(=O)Nc3c2cnn3Cc2ccco2)cc2c1OCCO2` (stereo not drawn), 64.3% (inactive).
The same measure, in the same setting: with `O=C1Nc2ccccc2/C1=C/C(=N/c1nnc(-c2ccc(Cl)cc2)s1)c1ccccc1` the figure was 104% (inactive); with `CC(=O)OCC(=O)C1CCC=CC1OC(C)=O` (stereo not drawn), 110% (inactive); with `c1c2c(cc3c1OCO3)Cc1cc3c(cc1Cc1cc4c(cc1C2)OCO4)OCO3`, 107% (inactive).
